Test systems include SK-MEL-2 melanoma; EKVX NSCLC; SN12C renal; UO-31 renal; TK-10 renal; ACHN renal; CAKI-1 renal; A498 renal; CCRF-CEM leukemia; MOLT-4 leukemia; SR leukemia; RPMI-8226 leukemia; OVCAR-8 ovarian; OVCAR-5 ovarian; OVCAR-4 ovarian; SK-OV-3 ovarian; IGROV1 ovarian; OVCAR-3 ovarian; HS 578T breast; NCI/ADR-RES ovarian.
Test in all cases: NCI-60 one-dose screen, 48 h (100 = growth as untreated, 0 = no growth, -100 = all killed)
Holding throughout (settings): 10 µM unless noted

This is part of a sample that, as a whole, favours compounds with a hit. Of some 83,000 tested, about 20% had one in any assay.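 Compound tested at a single concentration for 48 hours in 96-well plates; a percent growth value below 10 was scored as active.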 Unmarked numbers belong to inactive results. Activity calls are given as the source filed them.

As for `Cn1cc(-c2ccc3c(Nc4cccc(NC(=O)Nc5cccc(F)c5)c4)ncnc3c2)cn1`, the growth with SK-MEL-2 melanoma is 43.2%; in the experiment with EKVX NSCLC it was 53%; in the experiment on SN12C renal, 30.1%; in the experiment on UO-31 renal, 23.7%; with TK-10 renal, 39.4%; in the experiment on ACHN renal it was 15.2%. For the same compound, the growth in the experiment on CAKI-1 renal was 39.8%; in the experiment with A498 renal, 41.9%; with CCRF-CEM leukemia, 4.27% (active); in the experiment on MOLT-4 leukemia, 14.3%; with SR leukemia it was 0.802% (active); in the experiment on RPMI-8226 leukemia, -25.4% (active). The growth in the experiment on OVCAR-8 ovarian is 34.6%; with OVCAR-5 ovarian, 67.6%; with OVCAR-4 ovarian, 67.6%; in the experiment with SK-OV-3 ovarian, 3.1% (active); with IGROV1 ovarian, 23.8%; in the experiment with OVCAR-3 ovarian it was 44.7%. The growth with HS 578T breast is 29.8%.
On to `O=C(O)/C=C\C(=O)Nc1ccc2c(c1)Cc1cc(F)ccc1-2`, for which the growth in the experiment with SK-MEL-2 melanoma was 98%; in the experiment with EKVX NSCLC it was 90.3%; in the experiment with SN12C renal it was 100%; in the experiment with UO-31 renal it was 81%; in the experiment on TK-10 renal, 114%; in the experiment on ACHN renal, 94.2%. The growth is 81.3% with CAKI-1 renal; 109% in the experiment on A498 renal; 110% in the experiment with CCRF-CEM leukemia; 109% with MOLT-4 leukemia; 106% in the experiment with SR leukemia; 97.6% in the experiment with RPMI-8226 leukemia. Also, the growth in the experiment with OVCAR-8 ovarian is 105%; in the experiment on OVCAR-5 ovarian it was 107%; in the experiment on OVCAR-4 ovarian, 100%; in the experiment on SK-OV-3 ovarian it was 94.2%; in the experiment with IGROV1 ovarian it was 95.5%; in the experiment on OVCAR-3 ovarian it was 106%. Further, in the experiment on HS 578T breast, the growth was 126%.
Turning to `COc1ccc(S(=O)(=O)Oc2ccc(-c3sc4cc(OS(=O)(=O)c5ccc(OC)cc5)ccc4c3C(=O)c3ccc(OCCN4CCCCC4)cc3)cc2)cc1`, the growth in the experiment with SK-MEL-2 melanoma is 119%; in the experiment with EKVX NSCLC, 97%; with SN12C renal, 99.9%; in the experiment on UO-31 renal, 80.7%; with TK-10 renal it was 95%; in the experiment on ACHN renal, 101%. Moreover, the growth was 94.1% in the experiment on CAKI-1 renal; 105% in the experiment with A498 renal; 97.7% in the experiment on CCRF-CEM leukemia; 89.3% in the experiment on MOLT-4 leukemia; 102% with SR leukemia; 109% in the experiment with RPMI-8226 leukemia. The growth was 108% in the experiment on OVCAR-8 ovarian; 95.7% in the experiment with OVCAR-5 ovarian; 97.7% with OVCAR-4 ovarian; 95.9% in the experiment on SK-OV-3 ovarian; 99.3% in the experiment on IGROV1 ovarian; 100% in the experiment with OVCAR-3 ovarian. Also, the results for the growth in the experiment on HS 578T breast and with NCI/ADR-RES ovarian were 107% and 110%, respectively.
As for `COc1ccc(C(=O)/C=C/c2ccc(Cl)cc2)cc1S(N)(=O)=O`, the growth with SK-MEL-2 melanoma is 80.3%; in the experiment on EKVX NSCLC, 87.3%; in the experiment on SN12C renal, 15.4%; in the experiment with UO-31 renal it was 33.1%; in the experiment with TK-10 renal it was 70%; in the experiment on ACHN renal, 58.4%. Further, the growth with CAKI-1 renal is 74.9%; in the experiment with A498 renal, 84.6%; in the experiment with CCRF-CEM leukemia, -18.3% (active); in the experiment with MOLT-4 leukemia, -5.39% (active); with SR leukemia, -10.3% (active); with RPMI-8226 leukemia, -31.7% (active). In addition, the growth in the experiment on OVCAR-8 ovarian was 11.5%; with OVCAR-5 ovarian, 78.8%; with OVCAR-4 ovarian, 102%; in the experiment with SK-OV-3 ovarian, 83.1%; in the experiment on IGROV1 ovarian, 16.6%; in the experiment on OVCAR-3 ovarian, 61.9%. In the experiment on HS 578T breast, the growth is 91.5%.
For the compound `CCCC[N+]1(C)CCN=C1Cc1ccccc1` (stereo not drawn), the growth is 103% with SK-MEL-2 melanoma; 96.6% in the experiment on EKVX NSCLC; 94.4% in the experiment on SN12C renal; 95.5% in the experiment with UO-31 renal; 91.5% in the experiment with TK-10 renal; 112% in the experiment with ACHN renal. Moreover, the growth in the experiment with CAKI-1 renal is 95.8%; in the experiment with A498 renal, 97.2%; in the experiment with CCRF-CEM leukemia it was 83.5%; in the experiment with MOLT-4 leukemia, 94.6%; with SR leukemia, 94.4%; in the experiment with RPMI-8226 leukemia, 75.7%. Further, the growth was 97.2% with OVCAR-8 ovarian; 103% in the experiment on OVCAR-5 ovarian; 109% with OVCAR-4 ovarian; 109% in the experiment with SK-OV-3 ovarian; 106% in the experiment on IGROV1 ovarian; 103% with OVCAR-3 ovarian. The growth in the experiment on HS 578T breast is 97.7%.
Take `c1ccc(-c2cn3nc(-c4c[nH]c5ccccc45)sc3n2)cc1`: the growth is 94.4% with SK-MEL-2 melanoma; 70.3% with EKVX NSCLC; 83% in the experiment with SN12C renal; 46.4% in the experiment with UO-31 renal; 105% in the experiment with TK-10 renal; 83.3% with ACHN renal. In addition, the growth in the experiment with CAKI-1 renal is 66.1%; with A498 renal, 89.9%; in the experiment on CCRF-CEM leukemia it was 86.4%; in the experiment on MOLT-4 leukemia, 83.9%; in the experiment with SR leukemia it was 21.7%; in the experiment with RPMI-8226 leukemia, 91.8%. Also, the growth was 93.3% with OVCAR-8 ovarian; 74.2% in the experiment with OVCAR-5 ovarian; 70.4% in the experiment on OVCAR-4 ovarian; 80.4% with SK-OV-3 ovarian; 56.5% in the experiment on IGROV1 ovarian; 86.1% with OVCAR-3 ovarian. Besides, the growth in the experiment on HS 578T breast is 84.5%.
For `O=CN1N=C(c2cccc(Nc3ccncc3)c2)CC1c1ccc2c(c1)OCO2` (stereo not drawn), the growth in the experiment on SK-MEL-2 melanoma was 85.5%; with EKVX NSCLC it was 67.6%; in the experiment on SN12C renal, 99.3%; in the experiment on UO-31 renal, 86.9%; in the experiment on TK-10 renal, 109%; in the experiment on ACHN renal, 97.2%. Moreover, the growth was 80.7% in the experiment with CAKI-1 renal; 96.5% in the experiment on A498 renal; 86.1% in the experiment with CCRF-CEM leukemia; 92.3% with MOLT-4 leukemia; 82.1% in the experiment with SR leukemia; 80% with RPMI-8226 leukemia. The growth is 91.3% in the experiment with OVCAR-8 ovarian; 98.5% in the experiment on OVCAR-5 ovarian; 82.7% with OVCAR-4 ovarian; 78.6% in the experiment with SK-OV-3 ovarian; 102% in the experiment with IGROV1 ovarian; 99.6% in the experiment with OVCAR-3 ovarian. Moreover, the growth with HS 578T breast was 94.2%.
With `O=C(CN1C(=O)NC2NC(=O)NC21)N/N=C/c1cccc([N+](=O)[O-])c1` (stereo not drawn), the growth in the experiment with SK-MEL-2 melanoma is 113%; in the experiment on EKVX NSCLC it was 102%; in the experiment with SN12C renal, 96.5%; in the experiment on UO-31 renal, 88.4%; with TK-10 renal it was 106%; in the experiment with ACHN renal, 104%. Besides, the growth with CAKI-1 renal is 85.8%; in the experiment with A498 renal it was 95.8%; with CCRF-CEM leukemia, 106%; in the experiment with MOLT-4 leukemia it was 106%; in the experiment on SR leukemia, 110%; with RPMI-8226 leukemia it was 110%. For the same compound, the growth with OVCAR-8 ovarian was 111%; with OVCAR-5 ovarian, 105%; with OVCAR-4 ovarian, 105%; in the experiment with SK-OV-3 ovarian it was 108%; in the experiment with IGROV1 ovarian it was 103%; with OVCAR-3 ovarian it was 108%. Further, the growth in the experiment on HS 578T breast is 107%.

For the origin of these results see PubChem BioAssay (NCI).
